Screening results: PubChem BioAssay, several laboratories
This is a sample that favours compounds with a hit; in the whole collection about 1.5% have one here.
PrP 5UTR inh = inhibition of PrP 5' UTR reporter expression; cell-based PrP 5' UTR mRNA reporter, plate reader; inhibition, % (test concentration not listed); 0.35% of 340,000 active; AID 488862; in the data active means inhibition above about 52%; further: 0 = median of the neutral control wells
PrPC surface inh = cell surface PrPC inhibition, primary TR-FRET screen; TR-FRET read-out; 0.43% of 370,000 active; inhibition, % at 13.8 µM; P04156; in the data active means inhibition above about 24%; further: 0% = median of the test wells and 100% = reference compound wells
MazF activator = activators of E. coli MazEF toxin-antitoxin RNase. P0AE70. FAM/BHQ RNA-DNA oligo cleavage fluorescence, 5 h. activation, % at 20 µM. 0.32% of 350,000 active. AID 504720; in the data active means activation above about 50%
Target sequence (P0AE70 whole entry, looked up): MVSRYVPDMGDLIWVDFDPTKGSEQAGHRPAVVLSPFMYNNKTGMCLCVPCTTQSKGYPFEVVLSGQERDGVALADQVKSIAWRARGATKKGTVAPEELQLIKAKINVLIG
Mtb hypoxia inh = inhibitors of hypoxia-regulated fluorescent reporter in Mycobacterium tuberculosis; M. tuberculosis hypoxia-regulated fluorescent reporter, fluorescence; fluorescence inhibition, % (concentration not given with the values); 0.1% of 300,000 active; AID 1159583; in the data active means fluorescence inhibition mostly above about 23%, no sharp cut-off; inactive means mostly below about 17%
VHR inh abs = inhibitors of human VHR1 phosphatase (DUSP3); inhibition, % at 13.3 µM; 0.52% of 290,000 active; AID 1654; recombinant VHR phosphatase, pNPP absorbance; in the data active means inhibition above about 50%
Target sequence (P51452 whole entry, looked up): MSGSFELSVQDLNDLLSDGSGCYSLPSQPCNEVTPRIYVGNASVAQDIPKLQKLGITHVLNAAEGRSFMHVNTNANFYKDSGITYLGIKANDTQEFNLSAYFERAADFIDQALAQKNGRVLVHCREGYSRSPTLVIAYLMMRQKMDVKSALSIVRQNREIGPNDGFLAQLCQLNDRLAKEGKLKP
SARS 3CLpro inh = SARS-CoV 3CLpro protease inhibition; P0C6X7; recombinant SARS-CoV 3CLpro, quenched FRET peptide cleavage; inhibition, % at 6 µM; 0.14% of 290,000 active; AID 1706; in the data active means inhibition above about 12%
* marks the source's active call; other numbers are inactive results; nt = no result given; + = active, no number.

SMILES	PrP 5UTR inh	PrPC surface inh	MazF activator	Mtb hypoxia inh	VHR inh abs	SARS 3CLpro inh
COc1ccccc1/C=C/C=NNC(=O)c1ccncc1	nt	nt	nt	9	nt	nt
O=C(NC(Cc1ccccc1)C(=O)O)OCC1c2ccccc2-c2ccccc21 (stereo unspecified)	-15	-2	-3	4	53*	2
CC(=O)CSc1ncnc2scc(-c3ccc(F)cc3)c12	-18	7	-7	14	1	5
O=[N+]([O-])c1ccc(-c2cnc(SCc3ccccc3Cl)[nH]2)cc1	-29	-4	13	11	10	4
COc1ccc(N)cc1NC(=O)CN1CCCC1	-33	-4	3	9	59*	2
CCOc1cc(C=NNC(=O)C2CCCC2)ccc1OC(C)C	nt	nt	nt	13	nt	nt
O=C(CN1CCN(S(=O)(=O)c2ccc(Br)cc2)CC1)NN=Cc1cc([N+](=O)[O-])ccc1Cl	nt	nt	nt	2	nt	nt
COc1ccc(-c2noc(CCC(=O)Nc3ccc4c(c3)OCCO4)n2)cc1	-8	17	4	nt	13	-2
CCOc1ccc(C2C(C#N)=C(N)N3C(=C2C#N)Sc2ccccc23)cc1 (stereo unspecified)	-78	nt	100*	6	8	nt
COC(=O)c1ccccc1NC(=O)NCc1ccncc1	-24	8	114*	nt	14	7
COc1cccc2sc3cc(NCCC4CCCN4C)ccc3c(=O)c12 (stereo unspecified)	nt	nt	nt	10	nt	nt
CCc1n[nH]c(=S)n1N=Cc1ccc(NC(C)=O)cc1	nt	nt	nt	-3	nt	nt
CC(CC(=O)Nc1ccc2c(c1)OCCO2)=NNC(=O)c1ccccn1	nt	nt	nt	12	nt	nt
CCOC(=O)N1CCN(S(=O)(=O)N2CCCC(C(=O)NCCc3ccc(OCC)c(OCC)c3)C2)CC1 (stereo unspecified)	-6	2	5	-1	57*	-2
Cc1cc(C)nc(NN=Cc2cc(Br)ccc2O)n1	nt	nt	nt	-19	nt	nt
N#CC1=C(N)N2C(=C(C#N)C1c1ccccc1)Sc1ccccc12 (stereo unspecified)	nt	nt	nt	nt	22	4
CCCCCCCN1C(Nc2ccccc2)=NCC1Cc1ccccc1 (stereo unspecified)	nt	nt	nt	-5	nt	nt
CCN1CCN(CCCNC(=O)c2cc3cc4ccc(OC)cc4nc3o2)CC1	-21	nt	7	nt	55*	-6
COc1ccc(-c2ccc3c(=O)cc(-c4ccsc4)oc3c2)cn1	-24	-6	70*	13	nt	nt
CC1CC(=NNC(=O)CCc2ccc(S(=O)(=O)N3CCOCC3)cc2)CC(C)(C)C1 (stereo unspecified)	nt	nt	nt	3	nt	nt
O=[N+]([O-])c1ccc(C=CC=Cc2ccccc2)cc1	nt	-10	68*	nt	nt	nt
CNC(=O)C1CC1C(NC(=O)CNC(=O)OCc1ccccc1)c1ccccc1 (stereo unspecified)	nt	nt	nt	15	nt	nt
O=C(CSc1nc2ccccc2s1)NN=Cc1cc([N+](=O)[O-])ccc1O	nt	nt	nt	4	nt	nt
C=CCn1c(=NC(=O)c2cccs2)sc2cccc(OC)c21	-8	-4	8	4	6	-7
CC(=O)N/C(=N/c1nc(C)cc(C)n1)Nc1ccc(NC(C)=O)cc1	-2	2	9	nt	9	-4
SMILES	PrP 5UTR inh	PrPC surface inh	MazF activator	Mtb hypoxia inh	VHR inh abs	SARS 3CLpro inh
Cc1ccc(S(=O)(=O)NN=C2CCC(C(C)(C)C)CC2)cc1[N+](=O)[O-] (stereo unspecified)	-11	nt	115*	1	8	1
O=C1CCN(Cc2cccnc2)CCN1C(CO)Cc1ccccc1 (stereo unspecified)	nt	nt	nt	3	nt	nt
CCOC(=O)C1=C(C)OC(N)=C(C#N)C12C(=O)N(C)c1ccccc12 (stereo unspecified)	-5	1	63*	9	15	-5
CCn1c(C(=O)O)c(CC(=O)Nc2ccc(Br)cc2C)c2ccccc21	-9	5	5	-4	57*	5
CN1CCN(C(=O)C2=CC(c3csc4ccccc34)CC(OCCCCO)O2)CC1 (stereo unspecified)	nt	nt	nt	2	nt	nt
CCc1ccc(C=NNC(=O)C(=O)NCCCN2CCOCC2)cc1	nt	nt	nt	4	nt	nt
CCCCN(CCCC)C(=S)NN=Cc1c(C)[nH]n(-c2ccccc2)c1=O	nt	nt	nt	-8	nt	nt
S=c1[nH]nc(-c2cccnc2)n1N=Cc1ccco1	nt	nt	nt	6	nt	nt
Nc1c(C(=O)Nc2ccccc2F)sc2nc(Cc3ccccc3)cc(C(F)(F)F)c12	nt	-2	+	-3	15	0
O=C(Nc1nnc(-c2ccccc2Cl)o1)c1nc2ccccc2s1	-1	-7	0	7	53*	0
Cc1cc(C)cc(-n2nnn(C3CC(=NNC(N)=S)C4OCC3O4)c2=S)c1 (stereo unspecified)	nt	nt	nt	14	nt	nt
Cc1nc2c(ccc3nc(NC(=O)c4ccc5c(c4)OCCO5)sc32)s1	-114	9	73*	4	0	2
COc1ccc(C2=CSC(N=Cc3ccc(F)cc3)=NN2)cc1	nt	nt	nt	39*	nt	nt
Cc1cc(C)n(-c2nc3nonc3nc2Nc2cccc(C)c2C)n1	-3	-6	190*	5	22	5
COC(=O)/C=C1\C(=O)N(c2nc3ccccc3s2)C(=S)N1c1ccc(F)cc1	-49	5	58*	1	39	-2
Oc1ccc(CC2CNCCN2CCC23CC4CC(CC(C4)C2)C3)cc1 (stereo unspecified)	nt	nt	nt	10	nt	nt
COc1ccc(CN2CCN(Cc3ccc4cc(F)ccc4n3)CC2CCO)c(C)c1C (stereo unspecified)	-2	0	-12	-6	51*	-1
CN(N=Cc1cccc2cccnc12)c1ccc([N+](=O)[O-])cc1[N+](=O)[O-]	-14	5	935*	nt	nt	nt
COc1cc(/C=N/NC(=O)c2cc3ccccc3[nH]2)ccc1O	-15	-8	4	nt	57*	-9
O=C(Cc1ccc(Cl)c(Cl)c1)NN=Cc1cccnc1	nt	nt	nt	0	nt	nt
CCN1CCN(C(=S)c2ccc(Cl)cc2)CC1	-12	-6	-4	6	50*	-5
CS/C(N)=N/N=Cc1c(O)ccc2ccccc12	nt	nt	nt	13	nt	nt
CCOc1cc(/C=C2/SC(=S)N(CC3CCCO3)C2=O)ccc1O (stereo unspecified)	-18	3	+	9	12	0
C=CCNC(=O)CC(=O)NN=Cc1cccs1	nt	nt	nt	14	nt	nt
C/C(=N/NC(=O)c1ccncc1)c1cc2ccc(O)cc2oc1=O	-10	-2	+	nt	-1	0
O=C(Cn1nc(-c2ccc(Cl)cc2)ccc1=O)NCC1COCCO1 (stereo unspecified)	1	-2	2	0	52*	-5
O=S(=O)(c1ccccc1)[C@@]1(c2ccc(Br)cc2)CC2ON=C(c3cccc(Br)c3)C2C1 (stereo partly specified)	nt	nt	nt	7	nt	nt
